For seven sequences, binding signal results are on record in article PMC7862700, “An all-to-all approach to the identification of sequence-specific readers for epigenetic DNA modifications on cytosine”.

Holding throughout (experiment): DAPPL (digital affinity profiling via proximity ligation, sequencing); 10 mM Tris-HCl pH 7.5, 50 mM NaCl, 1 mM DTT, 4% glycerol, room temperature, 30 min; GST-TFs on glutathione beads, 16-mer random dsDNA library, 0.1% formaldehyde crosslink after washing; high values mean tight binding
Details in all cases: protein: recombinant; tags: N-terminal GST; dsDNA, one strand shown

The target of assay [1] is T1, ERF (Homo sapiens, UniProt P50548 1-548).
T1 sequence: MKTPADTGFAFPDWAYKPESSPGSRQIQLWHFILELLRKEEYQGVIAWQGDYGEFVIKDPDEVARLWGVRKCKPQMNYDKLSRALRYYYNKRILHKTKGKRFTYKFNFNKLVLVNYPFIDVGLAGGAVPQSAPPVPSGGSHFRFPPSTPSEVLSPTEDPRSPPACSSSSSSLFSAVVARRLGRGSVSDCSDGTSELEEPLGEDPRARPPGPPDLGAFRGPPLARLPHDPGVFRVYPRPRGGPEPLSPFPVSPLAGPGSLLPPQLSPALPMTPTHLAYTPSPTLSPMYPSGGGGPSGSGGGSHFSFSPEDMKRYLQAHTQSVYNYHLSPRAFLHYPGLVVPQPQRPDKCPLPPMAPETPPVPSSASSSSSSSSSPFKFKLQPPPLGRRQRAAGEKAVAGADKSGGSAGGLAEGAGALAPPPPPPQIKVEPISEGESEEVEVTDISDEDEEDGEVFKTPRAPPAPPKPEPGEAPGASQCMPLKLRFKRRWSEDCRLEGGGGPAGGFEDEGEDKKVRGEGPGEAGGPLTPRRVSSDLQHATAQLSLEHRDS
An outline of the steps: (§1)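 A tag-only sample was pooled with DNA-barcoded human transcription factors that had been expressed in yeast as GST fusions and captured on glutathione beads. The pools were incubated for 30 min at room temperature with 200 nmole of a random double-stranded 16-mer DNA library in Tris/NaCl/DTT/glycerol buffer, then washed, crosslinked with 0.1% formaldehyde, proximity-ligated (BsaI/T4 ligase, 1 h, 37 °C), PCR-amplified and sequenced on an Illumina NextSeq500. Binding signal is each hexamer's read frequency for a factor divided by its frequency for the tag-only sample.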

The target in assay [2] is T2, ETV3L (Homo sapiens, UniProt Q6ZN32 1-361).
T2 sequence: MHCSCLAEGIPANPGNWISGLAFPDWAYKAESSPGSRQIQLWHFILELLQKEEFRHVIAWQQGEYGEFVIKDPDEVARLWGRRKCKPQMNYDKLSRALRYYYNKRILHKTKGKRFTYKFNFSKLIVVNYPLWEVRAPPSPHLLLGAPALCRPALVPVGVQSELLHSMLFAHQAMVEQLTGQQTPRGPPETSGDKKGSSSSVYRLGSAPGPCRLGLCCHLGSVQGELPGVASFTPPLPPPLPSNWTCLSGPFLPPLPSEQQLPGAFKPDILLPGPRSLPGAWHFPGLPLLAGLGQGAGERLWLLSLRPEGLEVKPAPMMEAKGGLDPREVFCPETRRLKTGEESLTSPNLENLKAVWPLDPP
A digest of the protocol: as §1

The target in assay [3] is T3, ETS2 (Homo sapiens, UniProt P15036 1-469).
T3 sequence: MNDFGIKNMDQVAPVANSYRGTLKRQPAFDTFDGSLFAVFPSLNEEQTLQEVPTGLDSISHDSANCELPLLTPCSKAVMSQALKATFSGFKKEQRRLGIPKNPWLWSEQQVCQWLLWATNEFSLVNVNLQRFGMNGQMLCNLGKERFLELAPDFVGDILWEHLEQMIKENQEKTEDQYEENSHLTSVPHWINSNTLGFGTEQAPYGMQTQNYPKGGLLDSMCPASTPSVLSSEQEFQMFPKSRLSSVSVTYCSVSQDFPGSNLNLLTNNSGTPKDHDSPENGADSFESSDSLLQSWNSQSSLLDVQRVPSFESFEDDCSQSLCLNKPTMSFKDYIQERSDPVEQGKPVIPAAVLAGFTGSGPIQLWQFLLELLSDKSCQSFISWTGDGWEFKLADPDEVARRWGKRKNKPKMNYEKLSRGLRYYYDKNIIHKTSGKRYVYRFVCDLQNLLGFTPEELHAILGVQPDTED
A digest of the protocol:
as §1

Assay [4] deals with T4, SPDEF (Homo sapiens, UniProt O95238 1-335).
T4 sequence: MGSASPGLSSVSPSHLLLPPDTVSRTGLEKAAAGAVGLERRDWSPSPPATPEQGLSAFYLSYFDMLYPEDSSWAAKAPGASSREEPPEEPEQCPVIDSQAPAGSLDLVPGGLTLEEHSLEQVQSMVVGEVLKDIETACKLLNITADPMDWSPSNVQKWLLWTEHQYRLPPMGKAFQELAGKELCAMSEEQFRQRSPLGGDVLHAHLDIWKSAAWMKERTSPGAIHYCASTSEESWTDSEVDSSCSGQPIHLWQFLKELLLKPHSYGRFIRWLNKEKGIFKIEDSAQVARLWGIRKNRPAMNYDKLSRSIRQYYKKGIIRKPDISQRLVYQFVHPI
A digest of the protocol: as §1

Assay [5] addresses T5, ETV7 (Homo sapiens, UniProt Q9Y603 1-341).
T5 sequence: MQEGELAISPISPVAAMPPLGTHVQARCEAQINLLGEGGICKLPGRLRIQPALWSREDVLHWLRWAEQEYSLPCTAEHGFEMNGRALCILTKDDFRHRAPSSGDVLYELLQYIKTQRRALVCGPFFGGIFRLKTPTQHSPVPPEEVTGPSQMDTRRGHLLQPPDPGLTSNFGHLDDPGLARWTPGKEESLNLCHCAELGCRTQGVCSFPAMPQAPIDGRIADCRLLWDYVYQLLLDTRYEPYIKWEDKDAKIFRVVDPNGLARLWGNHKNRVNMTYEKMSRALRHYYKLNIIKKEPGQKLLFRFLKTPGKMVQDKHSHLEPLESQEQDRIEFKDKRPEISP
An outline of the steps:
as §1

Assay [6] deals with T6, ELF5 (Homo sapiens, UniProt Q9UKW6-2 1-255).
T6 sequence: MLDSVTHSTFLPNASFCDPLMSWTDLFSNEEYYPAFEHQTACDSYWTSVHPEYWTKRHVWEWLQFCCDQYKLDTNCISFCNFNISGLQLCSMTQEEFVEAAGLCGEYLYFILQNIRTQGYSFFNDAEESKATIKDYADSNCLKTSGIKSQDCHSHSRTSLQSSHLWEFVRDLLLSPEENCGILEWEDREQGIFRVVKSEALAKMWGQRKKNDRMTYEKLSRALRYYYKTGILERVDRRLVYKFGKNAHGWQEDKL
A digest of the protocol:
as §1

The target in assay [7] is T7, ETV3 (Homo sapiens, UniProt P41162-2 1-143).
T7 sequence: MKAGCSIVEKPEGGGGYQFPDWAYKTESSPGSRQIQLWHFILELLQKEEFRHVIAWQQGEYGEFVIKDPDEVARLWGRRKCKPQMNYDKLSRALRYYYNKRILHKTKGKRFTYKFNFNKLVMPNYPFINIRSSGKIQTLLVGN
An outline of the steps: as §1

For assay [8], the target named is ETV6 (Homo sapiens, UniProt P41212 1-452). A digest of the protocol:
as §1

Sequence of ETV6 (P41212 whole entry): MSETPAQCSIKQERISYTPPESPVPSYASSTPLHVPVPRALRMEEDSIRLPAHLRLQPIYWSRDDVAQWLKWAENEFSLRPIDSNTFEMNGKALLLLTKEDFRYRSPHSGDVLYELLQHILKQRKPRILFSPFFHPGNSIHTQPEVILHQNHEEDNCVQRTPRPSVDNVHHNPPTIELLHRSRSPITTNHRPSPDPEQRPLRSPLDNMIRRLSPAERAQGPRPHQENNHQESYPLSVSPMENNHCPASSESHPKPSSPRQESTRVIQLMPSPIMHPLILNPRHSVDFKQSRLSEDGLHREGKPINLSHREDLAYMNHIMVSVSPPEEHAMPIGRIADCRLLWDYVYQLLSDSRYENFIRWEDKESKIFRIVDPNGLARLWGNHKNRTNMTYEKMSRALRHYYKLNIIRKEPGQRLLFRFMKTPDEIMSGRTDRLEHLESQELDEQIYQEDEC

Turning to TTGCAA, the binding signal was 1.15 fold enrichment (6-mer frequency, TF over GST control) in assay [1]; 1.19 fold enrichment (6-mer frequency, TF over GST control) in assay [2]; 1.1 fold enrichment (6-mer frequency, TF over GST control) in assay [3]; 1.25 fold enrichment (6-mer frequency, TF over GST control) in assay [4]; 1.19 fold enrichment (6-mer frequency, TF over GST control) in assay [5]; 1.12 fold enrichment (6-mer frequency, TF over GST control) in assay [6]. Further, the binding signal in assay [7] was 1.18 fold enrichment (6-mer frequency, TF over GST control); in assay [8], 1.16 fold enrichment (6-mer frequency, TF over GST control).
On to TCCCAA, for which the binding signal was 1.34 fold enrichment (6-mer frequency, TF over GST control) in assay [1]; 1.23 fold enrichment (6-mer frequency, TF over GST control) in assay [2]; 1.12 fold enrichment (6-mer frequency, TF over GST control) in assay [3]; 1.18 fold enrichment (6-mer frequency, TF over GST control) in assay [4]; 1.11 fold enrichment (6-mer frequency, TF over GST control) in assay [5]; 1.21 fold enrichment (6-mer frequency, TF over GST control) in assay [6]. The binding signal in assay [7] was 1.16 fold enrichment (6-mer frequency, TF over GST control); in assay [8] it was 1.23 fold enrichment (6-mer frequency, TF over GST control).
With CGATAG, the binding signal in assay [1] is 1.17 fold enrichment (6-mer frequency, TF over GST control); in assay [2] it was 1.07 fold enrichment (6-mer frequency, TF over GST control); in assay [3], 1.07 fold enrichment (6-mer frequency, TF over GST control); in assay [4], 1.03 fold enrichment (6-mer frequency, TF over GST control); in assay [5] it was 1.15 fold enrichment (6-mer frequency, TF over GST control); in assay [6], 1.02 fold enrichment (6-mer frequency, TF over GST control). The binding signal is 1.17 fold enrichment (6-mer frequency, TF over GST control) in assay [7] and 1.11 fold enrichment (6-mer frequency, TF over GST control) in assay [8].
As to ACGTTA, the binding signal was 1.17 fold enrichment (6-mer frequency, TF over GST control) in assay [1]; 1.12 fold enrichment (6-mer frequency, TF over GST control) in assay [2]; 1.15 fold enrichment (6-mer frequency, TF over GST control) in assay [3]; 1.06 fold enrichment (6-mer frequency, TF over GST control) in assay [4]; 1.09 fold enrichment (6-mer frequency, TF over GST control) in assay [5]; 1.06 fold enrichment (6-mer frequency, TF over GST control) in assay [6]. The binding signal in assay [7] was 1.16 fold enrichment (6-mer frequency, TF over GST control); in assay [8] it was 1.12 fold enrichment (6-mer frequency, TF over GST control).
In the case of CTCGTG, the binding signal in assay [1] is 1.12 fold enrichment (6-mer frequency, TF over GST control); in assay [2], 1.01 fold enrichment (6-mer frequency, TF over GST control); in assay [3] it was 1.13 fold enrichment (6-mer frequency, TF over GST control); in assay [4] it was 1.07 fold enrichment (6-mer frequency, TF over GST control); in assay [5], 1.12 fold enrichment (6-mer frequency, TF over GST control); in assay [6] it was 1.11 fold enrichment (6-mer frequency, TF over GST control). The binding signal in assay [7] is 1.08 fold enrichment (6-mer frequency, TF over GST control); in assay [8], 1.02 fold enrichment (6-mer frequency, TF over GST control).
Regarding CATGCT, the binding signal in assay [1] is 1.2 fold enrichment (6-mer frequency, TF over GST control); in assay [2], 1.35 fold enrichment (6-mer frequency, TF over GST control); in assay [3], 1.25 fold enrichment (6-mer frequency, TF over GST control); in assay [4], 1.2 fold enrichment (6-mer frequency, TF over GST control); in assay [5], 1.2 fold enrichment (6-mer frequency, TF over GST control); in assay [6] it was 1.19 fold enrichment (6-mer frequency, TF over GST control). Besides, the binding signal in assay [7] is 1.19 fold enrichment (6-mer frequency, TF over GST control); in assay [8] it was 1.28 fold enrichment (6-mer frequency, TF over GST control).
Take TTGATC: the binding signal in assay [1] is 1.23 fold enrichment (6-mer frequency, TF over GST control); in assay [2], 1.2 fold enrichment (6-mer frequency, TF over GST control); in assay [3], 1.1 fold enrichment (6-mer frequency, TF over GST control); in assay [4], 1.24 fold enrichment (6-mer frequency, TF over GST control); in assay [5] it was 1.08 fold enrichment (6-mer frequency, TF over GST control); in assay [6], 1.21 fold enrichment (6-mer frequency, TF over GST control). The binding signal in assay [7] is 1.26 fold enrichment (6-mer frequency, TF over GST control); in assay [8], 1.09 fold enrichment (6-mer frequency, TF over GST control).
